In PubChem BioAssay:
Unmarked numbers belong to inactive results. The source made the active and inactive calls. Rule as the data show it: active = inhibition above about 28%; inactive = the rest.

assay: StAR promoter reporter inhibitors, counter-screen for LRH-1 inverse agonist project, cell-based, luminescence, high throughput (AID 651611); conditions: StAR promoter luciferase reporter counterscreen, at 3.6 µM, stronger effect = higher value

Structure (SMILES)	inhibition
CCCc1cc(=O)oc2cc3oc(C)c(C)c3cc12	-1.82%
CCCc1cc(=O)oc2cc(C)cc(OCC(=O)Nc3ccccn3)c12	2.99%
CCOC(=O)C1CCN(Cc2cc(Cl)c3ccccc3c2O)CC1	1.44%
CCn1c2ccccc2c2cc(/C=N/n3cnnc3)ccc21	-4.6%
O=C(COC(=O)C1CCCCC1)NCCc1ccccc1	3.93%
COCCn1c(C)cc(/C=C(\C#N)C(=O)OCC(=O)Nc2ccc(S(N)(=O)=O)cc2)c1C	11.2%
Cc1ccc(NC(=O)COC(=O)CCC2CCCC2)c(Br)c1	5.75%
O=C(CCl)Nc1ccc2c(c1)OCO2	37.1% (active)
O=C1C=C(NCc2ccco2)C2(CCCCC2)O1	-2.64%
CCOc1ccc(CCNC(=O)COC(=O)Cc2c[nH]c3ccccc23)cc1OCC	9.43%
CCOc1ccc(NC(=O)CSc2nc3[nH]ncc3c(=O)[nH]2)cc1	8.84%
Clc1ccc(COc2cccc(CNCc3ccncc3)c2)cc1	2.94%
O=C(COC(=O)c1ccc(=O)n(Cc2ccccc2)n1)Nc1ccc2c(c1)OCCO2	11.8%
COC(=O)c1ccc(NC(=O)CSc2nc3ncccc3[nH]2)cc1	-4.1%
COc1ccc(CNC(=O)c2cccc3c(-c4cnn(C)c4)coc23)cc1OC	12.8%
COCc1cc(C)nc(SCC(=O)Nc2cc3c(cc2C#N)OCO3)c1C#N	-4.84%
CC1CC(=Cc2ccc(N)cc2)C(=O)O1 (centres undefined)	-13.5%
COc1ccccc1-n1c(SCC(=O)Nc2ccc(F)cc2)nc2c(c1=O)SCC2	10.4%
CC12CCC(=O)N1c1c(sc3nc(N4CCOCC4)c4c(c13)CCCC4)C(=O)N2 (centres undefined)	11.1%
O=c1c2ccc(Cl)cc2nc(-c2cccc(C(F)(F)F)c2)n1O	26.8%

Structure (SMILES)	inhibition
COc1ccc(NC(=O)CSc2nc(N)c(-c3ccccc3)c(=O)[nH]2)cc1	9.25%
CC(=O)c1ccc(-c2c(C)cc3oc(=O)cc(-c4ccccc4)c3c2C)cc1	-6.71%
COc1ccc(-c2nc(C(N)=O)c3[nH]c(=O)n(-c4cccc(Cl)c4)c3n2)cc1OC	20.8%
Oc1c(Cl)cc(CN2CCOCC2)c2cccnc12	4.86%
CC(=O)N1c2ccc(S(=O)(=O)N3CCC(C(=O)Nc4cccc(C)n4)CC3)cc2CC1C (centres undefined)	18%
Cc1cccc(NC(=O)COC(=O)c2cccs2)c1C	0.76%
O=C1CC(c2cccc([N+](=O)[O-])c2)c2ccc3ccccc3c2N1 (centres undefined)	11.8%
CC(=O)Nc1cc(-c2ccc(S(C)(=O)=O)cc2)cn2c(-c3ccc(F)cc3)cnc12	17.4%
O=C(Nc1cccc(S(=O)(=O)N2CCCCC2)c1)c1ccc([N+](=O)[O-])o1	33.8% (active)
CC(=O)Nc1ccc(NC(=O)CSc2nc(N)c(NC(=O)c3ccco3)c(=O)[nH]2)cc1	13.1%
Cc1cc(N2CCN(C(=O)c3ccco3)CC2)n2nc(-c3cccc(F)c3)cc2n1	14.2%
O=C(COC(=O)Cc1ccccc1[N+](=O)[O-])NCc1ccc(Cl)cc1	11.3%
Cc1ccc(C)c(NC(=O)CSc2nnc(CCNC(=O)OC(C)(C)C)o2)c1	20.9%
COc1ccc2c(/C=C/c3cc[n+](C)cc3)c[nH]c2c1	28.7% (active)
Cc1ccc(S(=O)(=O)N2CC(O)CC2C(=O)OCC(=O)Nc2ccc([N+](=O)[O-])cc2C(F)(F)F)cc1C (centres undefined)	18.7%
COC(=O)c1ccc(NC(=O)CSc2nnc(C)n2CC2CCCO2)cc1 (centres undefined)	3.1%
O=C(Nc1ccc(N2CCOCC2)c(Cl)c1)c1ccc([N+](=O)[O-])o1	-80.2%
Cc1c(NC(=O)c2cc(-c3cccs3)nc3ccccc23)c(=O)n(-c2ccccc2)n1C	47% (active)
COc1cc(C(=O)Nc2sc3c(c2C#N)CCN(C(C)=O)C3)cc(OC)c1OC	23.3%
